Rows were chosen to be rich in hits. Some 10% of all compounds tested hit in one or more screens of this group.
ALDH1A1 inh: blocks purified human ALDH1A1 activity; P00352; hit rate 7.3% among 220,000; Purified ALDH1A1, NADH fluorescence, propionaldehyde substrate; Potency, µM (highest dose often 75.3 µM), for inactives: top-dose activity, negative = inhibition, actives largely listed as inhibitors;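 also: potency is read from the fitted curve at half-maximal effect; plate controls were no enzyme wells and a reference inhibitor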
ALOX12 inhib: blocks human 12-lipoxygenase activity. P18054. purified 12-hLO, xylenol orange hydroperoxide absorbance. Potency, µM (titrated, usually from 57.1 µM), without a hit: top-dose activity change, negative = inhibition, hits mostly inhibitors. hit rate 0.12% among 150,000. AID 1452; active = well fitted inhibition curve with a large enough effect; inconclusive = small, poorly fitted or top-dose-only effect; also: potency is read from the fitted curve at half-maximal effect; nearly all actives have a fitted effect of over 55% in size
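Purified human 12hLO (150 nM final) was preincubated with compounds for 15 min at room temperature in 25 mM Hepes pH 7.0, 0.01% Triton X-100, then reacted with 40 uM arachidonic acid for 30 min. Hydroperoxide was detected with ferrous iron/xylenol orange.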
HPGD block: HPGD (human) dehydrogenase inhibition; Potency, µM, for the others: at the highest dose activity change, negative = inhibition, hits mostly inhibitors; hit rate 4.3% among 150,000; P15428; purified HPGD, NADH fluorescence kinetic, PGE2 substrate; AID 894; also: potency is read from the fitted curve at half-maximal effect
Target sequence (P15428 whole entry, looked up): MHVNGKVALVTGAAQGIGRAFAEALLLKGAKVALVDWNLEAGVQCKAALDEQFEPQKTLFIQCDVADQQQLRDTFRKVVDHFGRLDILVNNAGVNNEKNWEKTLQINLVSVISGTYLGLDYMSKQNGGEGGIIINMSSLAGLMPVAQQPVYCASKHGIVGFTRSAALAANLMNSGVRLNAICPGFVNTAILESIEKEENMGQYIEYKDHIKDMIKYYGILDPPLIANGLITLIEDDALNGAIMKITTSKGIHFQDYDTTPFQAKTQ
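NADH formation kinetics: reaction with 30 uM PGE2 and 1 mM NAD+ (final), 20 nM enzyme, Tris-HCl pH 8 with Tween 20, after 15 min compound preincubation at room temperature. Fluorescence change, last versus first of five reads.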
PNC assembly inh: blocks assembly of the perinucleolar compartment. PC3M PTB-GFP, PNC prevalence imaging, 16 h; stronger effect = lower value. activity change (PNC), negative = inhibition, % at 10 µM. hit rate 3.1% among 140,000;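 active = readout at or below -70, meaning at least 70% loss of cells showing the perinucleolar compartment, a nuclear body marking cancer cells; inconclusive = readout between -30 and a set limit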;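 also: plate controls were DMSO wells for no effect and camptothecin positive control wells for full effect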
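PC3M cells stably expressing PTB-GFP, 750–1000 cells/well, treated 16 h at 37 °C with compound (23 nl of library stock), in duplicate. After paraformaldehyde fixation and Hoechst stain, imaged at 20x; PNC prevalence scored by image analysis.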
LMNA splice mod: LMNA splicing modulation; hit rate 0.01% among 200,000; Potency, µM (series often up to 46.1 µM), for the others: top-dose ratio change, negative = inhibition, most hits filed as inhibitors; HeLa LMNA splicing GFP/RFP minigene ratio, 48 h; active = well fitted inhibition curve with a large enough effect in the signal ratio, with a control signal flat, not every such curve was filed as active; inconclusive = small, poorly fitted or top-dose-only effect, or effect the other way, or a change in a side signal; the % refers to the signal ratio; also: potency is read from the fitted curve at half-maximal effect
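Read-out is the ratio of GFP to DsRed2 object intensity, acquired by 488 nm laser-scanning cytometry on HeLa lamin A-EGFP minigene reporter cells. Compound incubation 48 hrs at 37 °C in Opti-MEM with 2% FBS; DMSO 0.5% final.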
* = called active by the depositor; ? = inconclusive; · = no result given; [ ] = dose if it differs, or a comment. Unless noted, calls follow the shape of the dose curve; as a rule, active = well fitted inhibition curve with a large enough effect (not every such curve was filed as active); inconclusive = small, poorly fitted or top-dose-only effect, or another doubt; inactive = no such curve, though single readings can be large or run the other way. Unless noted, % is scaled to controls: 0 for no effect and ±100 for the full control effect.

SMILES	ALDH1A1 inh	ALOX12 inhib	HPGD block	PNC assembly inh	LMNA splice mod
CCN1C(=O)c2cccc3c(S(=O)(=O)Nc4ccccn4)ccc1c23	7.9µM*	-3%	-5%	33	?
Cc1cccc2sc(NC(=O)C3CCN(S(=O)(=O)c4cc([N+](=O)[O-])ccc4Cl)CC3)nc12	7.1µM*	-14%	-20%	12	?
COc1cccc(-c2nnc(SCC(=O)N3CCCc4ccccc43)o2)c1	7.9µM*	2%	28µM*	?	-20%
O=C1c2cccnc2C(Nc2ccc(Cl)cc2)N1Cc1cccs1 (configuration not stated)	4.5µM*	·	·	·	·
Cn1c(CNC(=O)c2ccc(Cl)c(Cl)c2)nnc1SCC(=O)Nc1sc2c(c1C#N)CCCC2	-17%	-1%	-22%	62	11%
COc1ccc(CNC(=O)CN2C(=O)CCCc3ccccc32)cc1	·	·	·	·	0%[46 µM]
Nc1ncnc2c1nc(Br)n2[C@@H]1O[C@H]2COP(=O)(O)O[C@@H]2[C@H]1O	·	5%	·	·	·
COc1cc(C(c2sc3nc(C)nn3c2O)N2CCC3(CC2)OCCO3)cc(OC)c1OC (configuration not stated)	18µM*	-5%	-6%	-14	11%
Cc1c(Cl)cccc1NC(=O)c1ccc2nc(C(C)C)oc2c1	·	·	·	·	19%[46 µM]
Cc1ccsc1/C=N/N1CCN(c2ccccc2)CC1	-6%	-14%	-12%	37	?
COc1ccc(C2C(CC(=O)O)=C(O)C(=O)N2c2ccccc2)cc1 (configuration not stated)	18µM*	-21%	-23%	?	?
C=C1CSc2nc(=O)c3c4c(sc3n21)CCCC4	-15%	0%	14µM*	26	1%
COc1cc(/C=C(\C#N)c2nc3ccc(C)cc3[nH]2)c([N+](=O)[O-])cc1OC	4%	-15%	-12%	-9	-5%
CC(C)CC(NC(=O)CCl)c1ccccc1 (configuration not stated)	?	1%	-2%	?	?
CC1(C)Cn2c(nnc2-c2ccccc2)S1	3%	3%	16µM*	2	10%
COc1ccc(C(=O)Nc2nccs2)cc1OC	3%	-4%	-19%	20	13%
Cn1cccc1Cc1nnc(SCC(=O)Nc2ccccc2F)n1CCc1ccccc1	25µM*	1%	-14%	11	-6%
COc1ccc(N2CCN(C(=O)CSc3ncnc4c3cnn4-c3ccccc3C)CC2)cc1	-6%	1%	-3%	-12	7%
CCN(CC)S(=O)(=O)c1ccc(N2CCOCC2)c(NC(=O)c2cc(-c3ccccn3)nc3ccccc23)c1	3.5µM*	·	·	·	·
O=Cc1ccc(Cl)c(Cl)c1	?	-1%	-10%	·	·
CCOc1ccc(OCC(=O)c2c(O)c3ccccc3oc2=O)cc1	8.9µM*	-13%	13µM*	6	-3%
CCOC(=O)C1CCCN(Cc2nc3ccc([N+](=O)[O-])cc3c(=O)n2-c2ccc(OC)cc2OC)C1 (configuration not stated)	-7%	·	·	·	?
COCCn1ccc2c(OCC(=O)NCc3ccc(F)cc3)cccc2c1=O	·	·	·	·	6%[46 µM]
CCc1nnc(NC(=O)CSc2nnc3c(C)cc4c(C)ccc(C)c4n23)s1	5%	0%	-9%	-113*	?
O=C(c1ccco1)N1CCN(C(=O)N2CCOCC2)CC1	32µM*	2%	-11%	-7	-5%
SMILES	ALDH1A1 inh	ALOX12 inhib	HPGD block	PNC assembly inh	LMNA splice mod
COc1ccnc(CSC(N)=Nc2ccccc2OC)c1	25µM*	-1%	-8%	-81*	5%
Cc1cccc(C(=O)n2c(=S)nc3ccccn32)c1	10µM*	-2%	22µM*	2	4%
Cc1cccc(C(=O)Nc2ccc(-c3nc4ccccc4s3)cc2Cl)c1	·	·	·	·	14%[46 µM]
Cn1c(=O)c(C(=O)CCl)c(N)n(CC2CC2)c1=O	20µM*	-2%	0%	33	?
Cc1cc(O)ccc1NC(=O)CCN1C(=O)c2ccc([N+](=O)[O-])cc2C1=O	11µM*	-1%	-14%	-98*	7%
CCOC(=O)c1nnn(CC(=O)N2N=C(c3ccccc3)CC2c2ccccc2)c1C(=O)OCC (configuration not stated)	9%	-1%	?	-22	-3%
COCCNC(=S)Nc1ccc2[nH]c(=O)[nH]c2c1	25µM*	·	·	·	20%[46 µM]
CN(C)CCN(C(=O)c1ccc(Br)s1)c1nc2cc3c(cc2s1)OCCO3	7%	·	·	·	1%[9.22 µM]
CN(C)c1ccc(-c2cncnc2NCc2ccccc2)cc1	?	1%	?	·	6%
COc1ccccc1NS(=O)(=O)c1cccc(C(=O)NN=C2CCCCCC2)c1	13µM*	-4%	-17%	2	-9%
Cc1ccc(Cn2cnc3c(nnn3Cc3ccc(Cl)cc3)c2=O)cc1	10%	6%	-6%	65	-1%
Cc1cccc(C)c1NC(=S)N/N=C1\CC2CC=CC12 (configuration not stated)	11µM*	·	·	·	·
COc1ccc(NC(=O)CCSc2nnnn2C)cc1	1%	·	·	·	·
Cc1cc(C)c2c(=O)cc(CSCC(=O)Nc3ccccc3Cl)[nH]c2c1	·	·	·	·	-18%[46 µM]
Cc1ccc(-c2onc3ccc(Cl)cc23)cc1	-1%	-3%	-5%	?	-2%
COc1ccccc1OCc1ccc(C(=O)Nc2ccc(C)c(C)c2)o1	·	·	·	·	12%[46 µM]
C=CCNc1nc(Cl)nc(Nc2ccc([N+](=O)[O-])cc2)n1	2%	·	·	·	12%[46 µM]
CC1CCN(c2oc(-c3cccc4ccccc34)nc2C#N)CC1	?	-5%	?	-100*	-14%
NCCc1nc2cccnc2n1-c1ccccc1	·	·	·	·	10%[46 µM]
Clc1ccc(OCc2nc(-c3ccncc3)no2)c(Br)c1	-5%	-6%	18µM*	19	?
COc1cccc(CN2CCN(C(=O)c3cccs3)CC2)c1OC	18µM*	-2%	-26%	32	?
COc1ccc(Cl)cc1NC(=O)COC(=O)CC(C)(C)CC1=NS(=O)(=O)c2ccccc2N1	·	·	·	·	-2%[46 µM]
COCCCNC(=O)C1CCC(CNS(=O)(=O)c2ccc(C)cc2)CC1 (configuration not stated)	11µM*	·	·	·	22%[46 µM]

Bioassay records (PubChem BioAssay)
